Results published in the supplement of paper PMC10981050.
Where a name gives a salt, the structure may show the parent alone.

These compounds were tested on OCI-AML2 (assay: cell viability relative to vehicle control; higher = less cytotoxic). Settings: 10 µM; SRSF2 genotype: P95H/wt.
How it was run: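 Screening covered the Selleck bioactive, kinase and epigenetic probe libraries, less identity-inconsistent compounds, on CRISPR-edited mutant clones and isogenic wild-type clones of four leukaemia lines. Cells, at 2000 per well in 50 µL medium, received a single 10 µM acoustically dispensed dose. After 48 h the supernatant was removed and CellTiter-Glo luminescence was read. Viability was analysed in Genedata Screener as percent of the on-plate vehicle control.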

Row | SMILES | cell viability [%]
1 | CO[C@H]1/C=C/O[C@@]2(C)Oc3c(C)c(O)c4c(O)c(c(/C=N/N5CCN(C6CCCC6)CC5)c(O)c4c3C2=O)NC(=O)/C(C)=C\C=C\[C@H](C)[C@H](O)[C@@H](C)[C@@H](O)[C@@H](C)[C@H](OC(C)=O)[C@@H]1C [Rifapentine] | 56.1
2 | O=C1NC(=O)/C(=C/c2ccc3c(c2)OC(F)(F)O3)S1 | 95.3
3 | CCOC(=O)c1ccc(N)cc1 [Benzocaine] | 91.4
4 | Cn1nc(C(C)(C)C)cc1C(=O)N[C@@H](Cc1cccc(Cl)c1)C(=O)NCC#N [Cathepsin Inhibitor 1] | 97.8
5 | Cc1c(C(=O)Nc2ccc(N3CCC(N4CCOCC4)CC3)c(C#N)c2)cnn1-c1ccc(Cl)cc1 | 8.8
6 | CCOC(=O)[C@H](CCc1ccccc1)N[C@@H](C)C(=O)N(CC(=O)O)C1Cc2ccccc2C1 [Delapril Hydrochloride] | 94
7 | CC1(C)[C@@H](O[C@H]2O[C@H](C(=O)O)[C@@H](O)[C@H](O)[C@H]2O[C@@H]2O[C@H](C(=O)O)[C@@H](O)[C@H](O)[C@H]2O)CC[C@]2(C)[C@H]3C(=O)C=C4[C@@H]5C[C@@](C)(C(=O)O)CC[C@]5(C)CC[C@@]4(C)[C@]3(C)CC[C@@H]12 [Ammonium Glycyrrhizate] | 106
8 | CCNC(=O)c1noc(-c2cc(C(C)C)c(O)cc2O)c1-c1ccc(CN2CCOCC2)cc1 [Luminespib (AUY-922, NVP-AUY922)] | 12.3
9 | C=CCc1cc(OC)c(O)c(C(=O)NCCO)c1 [Alibendol] | 100
10 | CN1CCN(Cc2ccc(Nc3ncc(Cl)c(Nc4ccccc4S(=O)(=O)N(C)C)n3)cc2)CC1 | 2.24
11 | CC(C[N+](C)(C)C)OC(N)=O (centres undefined) [Bethanechol chloride] | 109
12 | CC1=CC(=O)[C@@H]2C[C@H]1C2(C)C [(-)-Verbenone] | 87.2
13 | C[C@@H](Nc1cc(F)cc(F)c1)c1cc(C(=O)N(C)C)cc2c(=O)cc(N3CCOCC3)oc12 | 25.5
14 | Cc1nc2cccc(N)c2c(=O)n1C1CCC(=O)NC1=O (centres undefined) [Avadomide(CC-122)] | 159
15 | CN1Cc2c(ccc3c2OCO3)[C@@]2(C)[C@@H](O)Cc3cc4c(cc3[C@@H]12)OCO4 [Corynoline] | 5.69
16 | COc1ccc(Oc2cc(NCCC(F)(F)F)c3ncc(-c4ccc(C(=O)NC5CC5)c(C)c4)n3n2)c(F)c1F | 71.4
17 | O=[N+]([O-])c1ccc(Sc2cccc[n+]2[O-])c2nonc12 | 0.28

Row | SMILES | cell viability [%]
18 | CC(=O)N1CCN(c2ccc(NC(=O)Cc3cnc(-c4ccnc(F)c4)c(C)c3)nc2)CC1 | 91.1
19 | C[C@@H]1CC[C@H]2C(C)(C)[C@H]3C[C@@]12CC[C@@]3(C)O [Cedrol] | 98.2
20 | CNC(=O)c1ccc(N2C(=S)N(c3cnc(C#N)c(C(F)(F)F)c3)C(=O)C23CCC3)cc1F | 96.2
21 | C=C1[C@@H]2CC[C@@H](C2)C1(C)C [Camphene] | 98.5
22 | CCCCCCCCC(=O)O [Nonanoic acid] | 107
23 | CC1(C)S[C@@H]2[C@H](NC(=O)[C@H](NC(=O)N3CCNC3=O)c3ccccc3)C(=O)N2[C@H]1C(=O)O [Azlocillin sodium salt] | 88
24 | COc1cc2ncnc(Nc3ccc(F)c(Cl)c3)c2cc1NC(=O)/C=C/CN1CCCCC1 | 20.2
25 | O=C1NS(=O)(=O)c2ccccc21 [Saccharin] | 89.5
26 | CNC(=O)c1cnn(-c2nc(N)c3ncn([C@@H]4O[C@H](CO)[C@@H](O)[C@H]4O)c3n2)c1 [Regadenoson] | 104
27 | CCCc1cc(C(N)=S)ccn1 [Protionamide (Prothionamide)] | 100
28 | O=C(c1ccc(Oc2ccccc2)cc1Cl)c1c[nH]c2ncnc(N[C@@H]3CC[C@@H](CO)OC3)c12 | 13.4
29 | C=CC(=O)Nc1cc(Nc2nccc(-c3cn(C)c4ccccc34)n2)c(OC)cc1N(C)CCN(C)C | 0.32
30 | CC(=O)Oc1c(C)c(C)c2c(c1C)CCC(C)(CCC[C@H](C)CCC[C@H](C)CCCC(C)C)O2 (some centres undefined) [Vitamin E Acetate] | 105
31 | C=CC(=O)Nc1ccc2ncnc(Nc3cccc(Br)c3)c2c1 | 50
32 | CC1(C)O[C@H]1COc1c2ccoc2cc2oc(=O)ccc12 [Oxypeucedanin] | 81.9
33 | Cc1nc2ccc(NC(=O)Nc3ccnc4cccnc34)cc2o1 | 88.2
34 | O=C(COc1ccc(C(=O)c2ccccc2)cc1)NC1CCN(Cc2ccccc2)CC1 [Adiporon] | 40.5
